Pf Dd2 growth = qHTS Primary assay for Inhibitors of Plasmodium falciparum Dd2 growth in vitro. hit rate 4.3% among 120,000. P. falciparum Dd2 growth, SYBR Green, 72 h. Potency, µM (titrated, usually from 28.9 µM), for inactives: top-dose activity, negative = inhibition, usual class: inhibitors; active means well fitted inhibition curve with a large enough effect;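 further: plate controls were DMSO vehicle for no effect and reference drug for full effect; nearly all actives have a fitted effect of over 65% in size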
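Readout: SYBR Green fluorescence, 485 nm excitation, 535 nm emission, after ~16 h lysis at 37C. Before that, Dd2-infected red cells (2.5% hematocrit) grew 72 h with compound, 29 uM top final concentration.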
* = called active by the depositor; i = inactive; [ ] = another dose, or the depositor's remark. Only a selection was taken, and hits are over-represented in it overall. Potency means the concentration at half of the fitted maximal effect.

SMILES	Pf Dd2 growth
Cc1noc(C2CCCCCN2C(=O)C2CCCC2)n1 (stereo not drawn)	63%
O=C1NC2(CCCN(C(=O)c3ccc(F)cc3)C2)COc2ccccc21 (stereo not drawn)	i
CS(=O)(=O)CCNC(=O)C1CCCN(C2CCN(Cc3cccnc3)CC2)C1 (stereo not drawn)	19%
CCn1nccc1C(=O)N1CCC(N2C(=O)C3(CCCCC3)C2c2ccncc2)CC1 (stereo not drawn)	i
CCOC(=O)N1CCN(S(=O)(=O)N2CCCC(C(=O)NCc3ccccc3OC)C2)CC1 (stereo not drawn)	9%
COc1ccc(N2Cc3c(NCC(C)(C)C)ncnc3N(C)CC2=O)cc1	-4%
CCc1nc(-c2c3n(c(=O)n(CC(=O)Nc4ccccc4CC)c2=O)CCCC3)no1	-6%
CCCN1CCN(CCCNC(=O)Cn2nc(C)n3c(cc4c(OC)cccc43)c2=O)CC1	-4%
Cc1cc(C)cc(-n2c(SCC(=O)N3CCCC3)nc3c([nH]c4ccccc43)c2=O)c1	10%
CN1C[C@@H](NC(=O)CC(C)(C)CC(=O)O)C[C@H]1c1nc(-c2ccc3ccccc3c2)no1	i
CCOC(=O)c1ccccc1NC(=O)CN1C(=O)CC(c2ccccc2)Sc2ccccc21 (stereo not drawn)	i
COc1cccc(NC(=O)CCNS(=O)(=O)c2ccc3c(c2)CCCC(=O)N3)c1	i
CC(C)(C)OC(=O)N1CCC(c2c(C(=O)N3CCN(c4ncccn4)CC3)cnn2-c2ccc(F)cc2F)CC1	-18%
COc1ccc(CN2Cc3[nH]cnc3C[C@H]2C(=O)NC2CCCCC2)c2ccccc12	11µM*
Cc1cc(C(=O)NC2CCc3nnc(C)n3CC2)c(C)n1Cc1ccco1 (stereo not drawn)	24%
COc1ccc(NC(=O)c2ccc(-c3nnc4ccc(NC(=O)C5CCC5)cn34)cc2)cc1	1µM*
COc1ccc(CN2C(=O)N(c3cccc(C(F)(F)F)c3)C(=O)[C@@H]3[C@H]2CCN3C(=O)CCC(=O)O)cc1	19%
Cc1cc(C)cc(Nc2nc3c(S(=O)(=O)c4cccc(Cl)c4)nnn3c3ccsc23)c1	-11%
CCCc1noc(-c2cn(C3CCN(C(=O)c4ccc(OC)c(F)c4)CC3)nn2)n1	-13%
CCc1nc2c(c(-c3ccc(O)cc3)n1)CCN(Cc1cccn1C)CC2	8.9µM*
O=C1C(N2CCN(S(=O)(=O)c3ccc(Cl)cc3)CC2)CCN1CCc1ccccc1 (stereo not drawn)	i
Cc1cccc(NC(=O)CCn2cnnn2)c1C	-16%
COc1ccc(CN2Cc3cc(NC(=O)c4ccc5c(c4)OCO5)ccc3OC(C)C2=O)cc1 (stereo not drawn)	-7%
COc1cc2c(cc1OCC1CC1)NC(=O)C21CCN(C(C)=O)CC1	-20%[44.1 µM]
CC(=O)NC1(C)CCN(Cc2cccc(-c3cccc4ncccc34)c2)C1 (stereo not drawn)	i
SMILES	Pf Dd2 growth
CCc1ccc(C2=C(C)C(N3CCC(C(=O)Nc4cccc(OC)c4)CC3)=NS2(=O)=O)cc1	i
O=C(CNC(=O)c1ccccc1)OCc1cc(=O)n2nc(C3CCCCC3)sc2n1	47%
CCOc1ccc(NC(=O)c2noc3c2CSc2ccccc2-3)cc1	20%
CC(C)CC(=O)Nc1c(C(=O)N2CCN(c3ccccc3F)CC2)oc2ccccc12	7.1µM*
Cc1nc(C)c(C(=O)N2CCc3c(c(-c4nncn4-c4ccccc4)nn3C)C2)s1	-5%
CN1C(=O)C2(CCN(C(=O)CCn3cnnn3)CC2)c2ccccc21	i
COc1cc2c(cc1OC)C(CNC(=O)C1CCCC1)N(C(=O)Nc1cccc(C)c1)CC2 (stereo not drawn)	11µM*
CCOc1ccccc1CN1CCC2(CCN(C(=O)c3ccc(C)cc3)CC2)Oc2ccccc21	-3%
COc1ccc(C2C=C(c3ccc(Cl)cc3)Nc3nc(-c4ccc(Cl)cc4)nn32)cc1 (stereo not drawn)	0.1µM*
Cc1ccc(CN2Cc3[nH]cnc3C[C@H]2c2nc(-c3ccc4ccccc4c3)no2)cc1	-29%[44.1 µM]
Cc1ccc(NC(=O)N(Cc2ccc3c(c2)OCO3)C2CCN(Cc3ccccc3)CC2)cc1C	-28%
Cc1cc(NC(=O)Nc2nnc(N(C)C3CCCCC3)s2)ccc1Br	-23%[5.79 µM]
COCCCNC(=O)C1(C)CN(Cc2ccccc2)Cc2ccc(NCC(C)C)nc21 (stereo not drawn)	-24%[44.1 µM]
CC(C)CN(Cc1cccnc1)C1CN(C(=O)NCc2ccccc2)C1	-15%
COc1ccc(-c2ccc3c(N)c(C(=O)Nc4cccc(C)c4)sc3n2)cc1	-13%
COc1ccc(NC(=O)CSc2nc(-c3ccccc3)nc3cc(=O)[nH]n23)cc1	i
Cc1ccc(-c2onc(C)c2C)cc1S(=O)(=O)N1CCCCC1	41%
CC1(COc2cccnc2)COc2ccc(C(=O)Nc3cccc(Cl)c3)cc2N1 (stereo not drawn)	-18%[44.1 µM]
Cc1ccc(NC(=O)C(=O)NCC(c2ccc3c(c2)OCO3)N2CCOCC2)c(C)c1 (stereo not drawn)	26%
O=C(Cn1nc2c(cc1=O)CCCC2)NCc1ccc(Cl)cc1	22%
CCOc1ccc(NC(=O)c2cc(S(=O)(=O)N3CCCCC3)c[nH]2)cc1	-13%
COc1cccc(NC(=O)CN2C(=O)NC3(CCS(=O)(=O)CC3)C2=O)c1	34%
Cc1ccc(CNC(=O)CCc2cn(Cc3ccc(C)cc3)c3ccccc23)cc1	-22%
Cc1ccc2c(CNCC(C)c3ccccc3)c(C(=O)O)n(Cc3ccccc3C)c2c1 (stereo not drawn)	i
CCN1CCN(c2cc3c(cc2F)c(=O)c(S(=O)(=O)c2ccccc2)cn3C)CC1	-5%
SMILES	Pf Dd2 growth
O=C(NCc1c[nH]c2ncccc12)c1ccc(F)cc1	0%[44.1 µM]
Cc1cc(OCC(=O)N2CCC(c3nc4ccccc4s3)CC2)ccc1Cl	61%
COc1cc(Cl)cc(CN2CCC3(CCCNC3)C2)c1OC (stereo not drawn)	8.9µM*
Cc1ccc(-c2nnc(Nc3ccc(F)cc3)c3ccccc23)cc1S(=O)(=O)NC(C)C	11µM*
COCC1CN(C2CCC2)CC12CCN(C(=O)c1cccc(C#N)c1)CC2 (stereo not drawn)	-23%
N#Cc1cccc(C(=O)N2CCC3(CC2)CN(C2CCC2)CC3CO)c1 (stereo not drawn)	-10%
Cc1ccc(-n2ncc(C(=O)NCCc3ccccc3)c2C2CCN(C(=O)OC(C)(C)C)CC2)c(C)c1	10µM*
Cn1cnc(S(=O)(=O)N2CCCC(Cc3noc(-c4ccccc4)n3)C2)c1 (stereo not drawn)	i
O=C(Cc1c[nH]c2ncc(-c3ccncc3)cc12)NCc1cccnc1	5µM*
CCCCNC(=O)[C@H]1CCC[C@H]1NC(=O)c1cnc(C)cn1	-13%
COCc1nnc(NC(=O)C2c3ccccc3C(=O)N(CC(C)C)C23CCCC3)s1 (stereo not drawn)	5.6µM*
O=C(C1CCCC1)N1CC2(CCN(Cc3c[nH]c4ccccc34)CC2)Cc2ccccc21	4.5µM*
Cc1ccc(CNC(=O)NC2CCc3nn(CC4CC4)c(=O)n3CC2)cc1 (stereo not drawn)	-24%
Cc1ccc(N2CC(C(=O)NCc3nnnn3-c3ccc(C)c(C)c3)CC2=O)cc1 (stereo not drawn)	i

From PubChem
